Screening results from PubChem.
GPR151 activ: activators of human GPR151; 650,000 compounds, 1% hits; Q8TDV0; activation, % at 11.2 µM; PathHunter beta-arrestin GPR151 cells, luminescence; in the data active = activation above about 4.9%;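 also: 0% = median of compound wells and 100% = cells with positive control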
FBW7 activator: activators of human E3 ligase FBW7. Q969H0. AID 1259310. AlphaScreen FBW7–phospho-cyclin E peptide binding, activator screen. 650,000 compounds, 0.13% hits. normalized activity (activation), % at 26.1 µM; in the data active = normalized activity above about 1.9%;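 also: purified mutant Fbw7 with reduced substrate affinity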
MITF primary: human MITF inhibition, primary screen; O75030; AlphaScreen MITF homodimerization, bead proximity signal; inhibition, % at 2.6 µM; 650,000 compounds, 0.91% hits; AID 1259374; in the data active = inhibition above about 50%;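 also: 0% = vehicle wells with protein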
TEAD-YAP block: TEAD-YAP interaction inhibition; HEK-TIYL cells, TEAD-Gal4/YAP UAS-luciferase luminescence; inhibition, % at 9.12 µM; 640,000 compounds, 1.4% hits; in the data active = inhibition above about 32%;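 also: 0% = median of test compound wells and 100% = reference inhibitor wells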
GPR151 conf act: human GPR151 activation, confirmation screen. shares compounds with GPR151 activ. 6,700 tested, under 10 active. GPR151 PathHunter beta-arrestin cells, luminescence, 90 min; % of EA-reagent control over plate median. AID 1508609. activation, % at 11.2 µM;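 active = mean percent activation across replicates above the confirmation screen cutoff of 4.91%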
GPR119 counter: GPR119 activation, counter-screen for GPR151 activators; shares compounds with GPR151 activ; GPR119 PathHunter beta-arrestin cells, luminescence, 90 min; 0 = compound-well median, 100 = enzyme-acceptor control; activation, % at 11.2 µM; 6,700 compounds, 0.3% hits; AID 1508611;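 active = mean percent activation in the counterscreen above 29.09%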;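 also: counterscreen on off-target GPR119 to flag nonselective hits from the GPR151 activator screen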
Target sequence (Q8TDV5 whole entry, looked up): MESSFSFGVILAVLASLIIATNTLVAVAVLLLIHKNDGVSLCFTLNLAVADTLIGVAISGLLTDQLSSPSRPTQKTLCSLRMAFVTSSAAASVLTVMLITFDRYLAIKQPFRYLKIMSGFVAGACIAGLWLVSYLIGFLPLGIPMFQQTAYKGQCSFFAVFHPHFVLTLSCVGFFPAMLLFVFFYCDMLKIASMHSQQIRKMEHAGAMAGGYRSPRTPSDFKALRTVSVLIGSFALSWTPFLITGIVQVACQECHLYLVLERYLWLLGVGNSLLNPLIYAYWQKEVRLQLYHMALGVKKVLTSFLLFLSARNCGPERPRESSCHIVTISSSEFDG
Numbers without * were called inactive; . = not tested or not shown; ! = a repeat was not active. Only some compounds are listed: those with a hit (about 3.5% of all), similar ones and a draw of the others.

SMILES	GPR151 activ	FBW7 activator	MITF primary	TEAD-YAP block	GPR151 conf act	GPR119 counter
Cc1cc(C(=O)COC(=O)c2ccc(O)cc2O)c(C)n1-c1ccc2c(c1)OCO2	5.3*	-0.1	-0.9	2.4	-0.2	1.0
O=C(Nc1ccc2c(c1)C(=O)NC2=O)c1ccc(Oc2ccccc2)cc1	-1.0	0.0	0.1	-7.9	.	.
C#CCOC(=O)CCCC(=O)Nc1ccc([N+](=O)[O-])cc1Cl	0.4	-0.1	5.7	3.9	.	.
O=C(CCCn1c(=S)[nH]c2ccccc2c1=O)Nc1cccc2c1CCCC2	5.5*	0.1	1.4	-5.4	-0.1	11.6
Cc1ccc(C2=N/C(=C\c3ccccc3Br)C(=O)O2)cc1	0.7	0.2	-15.2	-11.5	.	.
COc1ccc(Cl)cc1NC(=O)CCc1sc(C)nc1-c1cccs1	0.8	0.1	5.6	-11.3	.	.
CC(C)CCOc1ccc(-c2nn(-c3ccccc3)cc2/C=c2\sc3nc(-c4cccs4)nn3c2=O)cc1	7.0*	-0.2	28.4	-3.2	-0.6	13.9
COCCNC(=O)CSc1nc2nc(C)cc(C)n2n1	0.0	0.0	2.8	-9.6	.	.
Fc1ccc(CSc2ccc3nnc(-c4cccnc4)n3n2)cc1	5.3*	-0.5	-1.9	-15.7	0.5	1.0
COc1ccccc1CNS(=O)(=O)c1ccc(F)c(C(=O)Nc2ccc(F)cc2)c1	5.4*	0.5	17.5	2.4	0.5	-8.5
O=C(CCC(=O)N/N=C\c1ccccn1)N/N=C\c1ccccn1	1.4	-0.1	20.6	10.4	.	.
Cc1ccc2oc(=O)c3cc(C(=O)N4CCOCC4)sc3c2c1	0.4	-0.2	-4.5	-12.5	.	.
Cn1nc([N+](=O)[O-])c2c(-c3nc4ccccc4n3C)c(N)n(CCc3ccccc3)c2c1=O	6.0*	-0.3	1.3	7.3	-1.5	-11.1
Cc1nc(N2CCN(C)CC2)c2c(C)c(C(=O)N3CCC(Cc4ccccc4)CC3)sc2n1	7.1*	0.0	10.9	3.5	-0.8	-9.3
O=C(/C=C\N1CCCCC1)c1ccc(Cl)cc1	6.1*	0.1	15.2	-12.5	-1.8	-25.7
CCOC(=O)c1c(NC(=O)CSc2nnc(CNC(=O)c3cccc(OC)c3)n2-c2ccc(OCC)cc2)sc2c1CCCC2	0.9	-0.1	-8.3	10.8	.	.
O=C(NC1CC1)c1cnc(Nc2ccc(C(F)(F)F)cc2)s1	4.9*	0.1	5.0	0.7	0.7	-0.5
Cc1cccc(CN2C(=O)CCC2CCNCc2ccccc2F)c1 (stereo not given)	7.1*	0.0	13.4	6.3	0.9	8.4
O=[N+]([O-])c1cc(C(F)(F)F)ccc1Sc1nnnn1-c1ccccc1	-0.2	-0.2	2.1	2.4	.	.
C=CCc1ccccc1OCCOc1ccc([N+](=O)[O-])cc1/C=N/NC(N)=O	6.2*	-0.2	-3.9	-1.1	-0.3	-7.2
CCN(CC)c1ccc(C(NC(=O)C(C)C)c2cc(Cl)c3cccnc3c2O)cc1 (stereo not given)	-1.5	0.2	8.2	1.3	.	.
COc1ccc(CCNc2cc(-c3ccc(OC)nc3)ncn2)cc1	5.2*	0.1	6.3	10.7	1.6	-4.1
O=[N+]([O-])c1ccccc1CN1CCCCCC1	0.8	-0.2	39.0	6.4	.	.
CCOC(=O)c1ccc(-c2coc3cc(O)c(CC)cc3c2=O)o1	0.4	-0.1	-14.3	1.1	.	.
CCOCCCNCc1ccccc1OCc1ccccc1	12.7*	-0.1	-13.0	0.4	-0.5	-5.6
SMILES	GPR151 activ	FBW7 activator	MITF primary	TEAD-YAP block	GPR151 conf act	GPR119 counter
Cc1c(NC(=O)C(C)N2C(=O)C3C4CCC(C4)C3C2=O)ccc(Br)c1Cl (stereo not given)	12.9*	0.8	14.4	2.9	0.2	2.2
CCOC(=O)c1oc2ccccc2c1NC(=O)c1ccc(Cl)s1	6.5*	0.3	15.4	-26.2	-0.5	-2.1
O=C(CC12CC3CC(C1)CC(c1ccccc1)(C3)C2)Nc1nccs1	-1.0	0.6	27.0	1.3	.	.
NC(c1nc2ccc(-c3ccncc3)cc2[nH]1)c1ccc(F)cc1F (stereo not given)	0.8	-1.0	34.0	-21.0	.	.
O=C(Nc1nnc(COc2ccccc2)o1)c1cc(Br)ccc1Cl	4.9*	0.0	11.9	2.9	-2.1	-15.0
CC(Sc1ncn(-c2ccccc2)n1)C(=O)Nc1ccccc1 (stereo not given)	5.9*	-0.2	0.3	-6.1	-2.3	-5.0
CC1=CC2=NC(=O)/C(=C\c3ccc(-c4cccc(Cl)c4)o3)C(=N)N2O1	5.9*	0.1	-1.1	6.6	0.3	10.9
C=CCSc1nc2c(c(=O)[nH]c(=O)n2C)n1Cc1ccccc1Cl	0.6	0.1	4.0	-2.8	.	.
CN1CCN(C(=O)c2cc3ccccc3nc2Cl)CC1	8.0*	-0.1	4.6	3.9	-0.9	-4.7
CN(CCc1ccccn1)C1CC(=O)N(c2ccccc2)C1=O (stereo not given)	-0.8	-0.1	-19.2	-10.5	.	.
CCCCc1cc(=O)oc2c(C)c(OCC(=O)OC(C)(C)C)ccc12	5.7*	0.3	5.9	-1.6	0.5	-0.9
COCCNC(=O)Cc1ccc(F)cc1	5.4*	-0.2	0.1	-5.5	-0.2	-4.7
O=C(NCc1ccncc1)c1ccc(OC2CCN(C3CCOCC3)CC2)cc1	-0.1	0.1	-1.9	2.1	.	.
C/C=C/c1ccc(OCCCNC)c(OC)c1	6.1*	-0.5	30.8	-15.3	-0.1	6.3
CCCCN(CC)C(=O)c1c[nH]c2ccc(S(=O)(=O)N(C)c3ccc(Cl)cc3)cc2c1=O	0.8	0.0	-3.6	-1.0	.	.
CC(c1ccco1)N(C)Cc1ccc(C(N)=O)c(=O)[nH]1 (stereo not given)	0.2	0.1	-1.6	2.7	.	.
CCN(c1ccccc1)c1cc(N2CCOCC2)c2nonc2c1[N+](=O)[O-]	1.1	-0.2	5.3	0.4	.	.
COc1cccc(-c2csc3[nH]c(=S)n(-c4ccccc4)c(=O)c23)c1	-0.5	0.0	-6.5	-2.8	.	.
COc1cc2c(c(OC)c1)C(c1cc(OC)c(OC)cc1Br)CC(=O)N2 (stereo not given)	5.1*	0.0	5.8	11.4	0.2	-1.7
CCN(CC)C(=O)NCc1noc2ccccc12	5.3*	0.5	0.2	-6.8	0.7	5.7
CCOC(=O)c1c(NC(=O)CNCC(O)CO)sc(C)c1C (stereo not given)	5.3*	-0.3	-10.6	-15.5	0.9	4.9
CC(=O)Oc1ccc(/C=c2/sc3nc(=O)c(Cc4ccc(F)cc4)nn3c2=O)cc1	1.1	0.0	-1.1	10.7	.	.
O=C(CCCn1c(SCc2cc(=O)n3cc(Cl)ccc3n2)nc2ccccc2c1=O)NCc1ccccc1	-0.7	-0.1	-7.4	-8.8	.	.
[O-][n+]1ccccc1Sc1ncnc2c1oc1ccccc12	-1.5	-0.8	-7.6	22.9	.	.
